# Experimental data from PubChem BioAssay (Tox21).
# Records with an inconclusive call do not appear. Where a call stands in place of a potency, no number is given. Unmarked numbers belong to inactive results. Activity calls are given as the source filed them. Calls follow the shape of the dose curve; as a rule, active = well fitted curve in the direction sought with a large enough effect in the repeat runs; inconclusive = weak or mixed curves; inactive = no such curve, though single readings can be large; an effect the other way counts as inactive or inconclusive.
# What was measured:
# [1] = target: Cytochrome P450 2C9 (Homo sapiens) (UniProt P11712); assay: Cytochrome P450 Family 2 Subfamily C Member 9 (CYP2C9) small molecule antagonists: luciferase reporter qHTS assay (AID 1671198); settings: P450-Glo CYP2C9 enzyme assay, luciferin luminescence; series mostly up to 115 µM
# Outline: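 CYP2C9 activity was measured with a P450-Glo proluciferin substrate. Enzyme–substrate mix was held with compound for 10 min at room temperature, then NADPH regeneration solution was added for 1 h at 37C. Luciferin product was read as luminescence.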
# [2] = target: Voltage-gated inwardly rectifying potassium channel KCNH2 (Homo sapiens) (UniProt Q12809); assay: Human Ether-a-go-go-Related Gene (hERG) channel small molecule antagonists: fluorescence cell-based qHTS assay (AID 1671200); settings: hERG-U2OS cells, FluxOR thallium flux fluorescence; series mostly up to 76.8 µM;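 as to activity change, negative = inhibition: hERG-expressing U2OS cells given a thallium stimulus after FluxOR II dye loading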
# Outline: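 Kinetic two-minute fluorescence traces, sampled at 1 s, were collected following thallium stimulus of U2OS cells (1000 per well) that had been cultured overnight at 37 C and loaded with FluxOR II.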
# [3] = target: Cytochrome P450 3A4 (Homo sapiens) (UniProt P08684); assay: Cytochrome P450 Family 3 Subfamily A Member 4 (CYP3A4) small molecule antagonists: luciferase reporter qHTS assay (AID 1671201); settings: P450-Glo CYP3A4 enzyme, luciferin luminescence, 1 h; series mostly up to 115 µM
# Outline: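 Proluciferin-to-luciferin conversion by CYP3A4, NADPH-regenerated, 1 h RT; luminescence read as RLU. Ketoconazole as control.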
# [4] = target: Cytochrome P450 1A2 (Homo sapiens) (UniProt P05177); assay: Cytochrome P450 Family 1 Subfamily A Member 2 (CYP1A2) small molecule antagonists: luciferase reporter qHTS assay (AID 1671199); settings: P450-Glo CYP1A2 enzyme, luciferin luminescence, 1 h; series mostly up to 115 µM
# Outline: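 Human CYP1A2 activity measured with a P450-Glo proluciferin substrate; compounds in DMSO preincubated 10 min at room temperature with enzyme-substrate mix, then NADPH regeneration system added for 1 h. Luciferin detection reagent, 20 min, luminescence read.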
# Also: nearly all actives have a fitted effect of over 50% in size.
# Potency is read from the fitted curve at half-maximal effect.
# Cytochrome P450 2C9 (Homo sapiens), sequence (P11712 whole entry, looked up): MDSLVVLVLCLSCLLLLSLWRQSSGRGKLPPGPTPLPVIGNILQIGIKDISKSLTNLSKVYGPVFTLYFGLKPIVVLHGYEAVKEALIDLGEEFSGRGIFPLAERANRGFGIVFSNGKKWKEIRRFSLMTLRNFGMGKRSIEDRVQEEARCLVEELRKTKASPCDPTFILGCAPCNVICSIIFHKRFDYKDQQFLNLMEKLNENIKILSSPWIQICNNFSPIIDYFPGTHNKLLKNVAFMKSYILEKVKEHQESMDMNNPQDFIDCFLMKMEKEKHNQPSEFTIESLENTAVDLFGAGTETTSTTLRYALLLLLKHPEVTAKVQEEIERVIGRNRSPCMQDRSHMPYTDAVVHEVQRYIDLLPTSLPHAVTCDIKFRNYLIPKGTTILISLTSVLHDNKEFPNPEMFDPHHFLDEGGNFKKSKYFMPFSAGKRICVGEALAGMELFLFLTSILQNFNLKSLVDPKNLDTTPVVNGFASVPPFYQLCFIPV
# Cytochrome P450 3A4 (Homo sapiens), sequence (P08684 whole entry, looked up): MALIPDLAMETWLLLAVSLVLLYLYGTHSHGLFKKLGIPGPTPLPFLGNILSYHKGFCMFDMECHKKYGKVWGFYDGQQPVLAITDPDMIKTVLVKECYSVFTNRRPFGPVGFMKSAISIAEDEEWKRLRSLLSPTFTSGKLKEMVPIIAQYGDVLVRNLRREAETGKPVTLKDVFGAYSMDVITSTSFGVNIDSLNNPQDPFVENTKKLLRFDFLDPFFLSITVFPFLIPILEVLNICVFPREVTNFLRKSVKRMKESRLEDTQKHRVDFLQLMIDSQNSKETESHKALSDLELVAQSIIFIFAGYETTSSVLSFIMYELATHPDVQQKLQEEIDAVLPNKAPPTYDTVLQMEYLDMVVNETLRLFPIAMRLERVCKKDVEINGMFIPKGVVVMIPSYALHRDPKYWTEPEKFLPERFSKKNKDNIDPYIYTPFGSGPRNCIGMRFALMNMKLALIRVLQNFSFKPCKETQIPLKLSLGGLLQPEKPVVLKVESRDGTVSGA
# Voltage-gated inwardly rectifying potassium channel KCNH2 (Homo sapiens), sequence (Q12809 whole entry, looked up): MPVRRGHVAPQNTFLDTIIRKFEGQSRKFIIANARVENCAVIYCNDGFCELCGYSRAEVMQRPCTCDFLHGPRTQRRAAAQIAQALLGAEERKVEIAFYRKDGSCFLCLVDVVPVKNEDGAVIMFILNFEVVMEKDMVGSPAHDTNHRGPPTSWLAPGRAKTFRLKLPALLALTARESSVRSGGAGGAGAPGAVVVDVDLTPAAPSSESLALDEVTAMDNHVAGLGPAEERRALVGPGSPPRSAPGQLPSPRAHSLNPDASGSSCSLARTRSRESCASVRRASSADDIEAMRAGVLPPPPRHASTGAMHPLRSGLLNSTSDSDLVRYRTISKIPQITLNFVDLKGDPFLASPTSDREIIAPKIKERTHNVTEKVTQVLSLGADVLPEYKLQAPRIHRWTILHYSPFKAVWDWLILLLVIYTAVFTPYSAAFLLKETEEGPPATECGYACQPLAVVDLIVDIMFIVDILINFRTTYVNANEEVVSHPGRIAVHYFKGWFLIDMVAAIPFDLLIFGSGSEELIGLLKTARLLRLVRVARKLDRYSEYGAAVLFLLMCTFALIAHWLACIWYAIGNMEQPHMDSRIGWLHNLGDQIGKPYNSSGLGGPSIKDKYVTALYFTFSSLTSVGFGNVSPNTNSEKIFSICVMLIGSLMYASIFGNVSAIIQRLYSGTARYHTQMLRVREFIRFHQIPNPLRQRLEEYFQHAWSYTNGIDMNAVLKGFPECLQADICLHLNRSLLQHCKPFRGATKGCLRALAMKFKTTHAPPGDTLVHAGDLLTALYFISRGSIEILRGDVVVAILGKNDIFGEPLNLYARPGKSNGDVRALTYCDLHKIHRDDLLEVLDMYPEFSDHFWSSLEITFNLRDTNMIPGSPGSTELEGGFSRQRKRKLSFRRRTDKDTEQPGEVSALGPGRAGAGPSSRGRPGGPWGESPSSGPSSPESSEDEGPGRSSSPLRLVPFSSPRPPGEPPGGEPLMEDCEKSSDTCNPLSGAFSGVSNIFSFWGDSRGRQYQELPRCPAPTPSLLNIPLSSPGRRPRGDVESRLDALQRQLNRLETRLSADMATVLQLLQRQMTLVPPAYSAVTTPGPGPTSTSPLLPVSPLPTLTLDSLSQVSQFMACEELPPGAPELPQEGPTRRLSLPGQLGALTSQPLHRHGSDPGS
# Cytochrome P450 1A2 (Homo sapiens), sequence (P05177 whole entry, looked up): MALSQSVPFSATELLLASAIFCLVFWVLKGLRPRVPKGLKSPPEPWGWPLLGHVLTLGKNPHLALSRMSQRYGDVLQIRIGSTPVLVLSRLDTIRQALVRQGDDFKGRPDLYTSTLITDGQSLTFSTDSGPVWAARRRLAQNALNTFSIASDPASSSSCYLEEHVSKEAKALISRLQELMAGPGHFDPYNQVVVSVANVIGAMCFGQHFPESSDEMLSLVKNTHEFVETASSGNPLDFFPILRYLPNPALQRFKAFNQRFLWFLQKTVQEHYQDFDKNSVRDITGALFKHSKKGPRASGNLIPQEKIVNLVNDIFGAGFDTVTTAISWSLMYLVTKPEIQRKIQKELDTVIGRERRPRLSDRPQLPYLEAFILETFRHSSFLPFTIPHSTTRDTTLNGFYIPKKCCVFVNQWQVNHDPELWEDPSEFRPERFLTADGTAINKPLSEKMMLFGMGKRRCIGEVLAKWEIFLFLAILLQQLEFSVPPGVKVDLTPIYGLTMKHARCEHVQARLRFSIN
smiles,measurement,setting,value
CC(C)Oc1ccccc1O,Potency,[1],inactive
same,Potency,[2],inactive
same,Potency,[3],inactive
C=CC(=O)NC(C)(C)C,Potency,[1],inactive
same,Potency,[2],inactive
same,Potency,[3],inactive
NCCOCCOCCN,Potency,[1],inactive
same,Potency,[2],inactive
same,Potency,[3],inactive
CCCCCO,Potency,[1],inactive
same,Potency,[2],inactive
same,Potency,[3],inactive
COc1cc(CNC(=O)CCCC/C=C/C(C)C)ccc1O,Potency,[1],9.77 µM (active)
same,Potency,[2],inactive
same,Potency,[3],12.3 µM (active)
C[C@H](CN1CCCC1)C(=O)c1ccc(C(F)(F)F)cc1,Potency,[1],inactive
same,Potency,[2],inactive
same,Potency,[3],inactive
C[C@H](N)C(=O)N[C@@H](C)C(=O)NC1[C@H]2CN(c3nc4c(cc3F)c(=O)c(C(=O)O)cn4-c3ccc(F)cc3F)C[C@@H]12 (stereo partly specified),Potency,[1],inactive
same,Potency,[2],inactive
same,Potency,[3],12.3 µM (active)
O=S(=O)(O)c1cc(Cl)c(Cl)cc1Cl,Potency,[1],31.7 µM (active)
same,Potency,[2],inactive
same,Potency,[3],inactive
OCCOc1cccc(OCCO)c1,Potency,[1],inactive
same,Potency,[2],inactive
same,Potency,[3],inactive
O=C(O)c1cc(C(=O)O)cc([N+](=O)[O-])c1,Potency,[1],inactive
same,Potency,[2],inactive
same,Potency,[3],inactive
c1ccc(CN(Cc2ccccc2)Cc2ccccc2)cc1,Potency,[1],31.7 µM (active)
same,Potency,[2],24.5 µM (active)
same,Potency,[3],inactive
COc1ccc(C(=O)Nc2ccccc2)cc1[N+](=O)[O-],Potency,[1],35.9 µM (active)
same,Potency,[2],inactive
same,Potency,[3],35.9 µM (active)
CCc1ccc(C(=O)C(C)CN2CCCCC2)cc1 (stereo unspecified),Potency,[1],inactive
same,Potency,[2],inactive
same,Potency,[3],inactive
C=CC(C)CCC=C(C)C (stereo unspecified),Potency,[1],inactive
same,Potency,[2],inactive
same,Potency,[3],inactive
CCCCCCCCCC(C)C=O (stereo unspecified),Potency,[1],44.8 µM (active)
same,Potency,[2],inactive
same,Potency,[3],inactive
CC(=O)c1ccc(Cl)c(Cl)c1Cl,Potency,[1],inactive
same,Potency,[2],inactive
same,Potency,[3],inactive
CCCOC(C)=O,Potency,[1],inactive
same,Potency,[2],inactive
same,Potency,[3],inactive
O=C1CCCN1CCO,Potency,[1],inactive
same,Potency,[2],inactive
same,Potency,[3],inactive
Oc1ccc(Oc2ccccc2)cc1,Potency,[1],26.8 µM (active)
same,Potency,[2],inactive
same,Potency,[3],inactive
O=C(OCCCCCOC(=O)c1ccccc1)c1ccccc1,Potency,[1],11.2 µM (active)
same,Potency,[2],inactive
same,Potency,[3],inactive
CC(C)(O)C(=O)O,Potency,[1],inactive
same,Potency,[2],inactive
same,Potency,[3],inactive
CCC(=O)O[C@@H]1C[C@H]2CC[C@]1(C)C2(C)C,Potency,[1],inactive
same,Potency,[2],inactive
same,Potency,[3],inactive
COC(=O)Cc1cccc2ccccc12,Potency,[1],inactive
same,Potency,[2],inactive
same,Potency,[3],inactive
c1ccc(-c2ccc(-c3ccccc3)cc2)cc1,"activity change, negative = inhibition",[1],-16.3% [at 23.6 µM]
same,"activity change, negative = inhibition",[2],1.54% [at 15.8 µM]
same,"activity change, negative = inhibition",[3],-14.7% [at 23.6 µM]
C[C@H]1C[C@H]2[C@@H]3CCC4=CC(=O)C=C[C@]4(C)[C@@]3(F)[C@@H](O)C[C@]2(C)[C@@]1(O)C(=O)COP(=O)(O)O,Potency,[1],inactive
same,Potency,[2],inactive
same,Potency,[3],inactive
CC(=O)c1cccnc1,Potency,[1],inactive
same,Potency,[2],inactive
same,Potency,[3],inactive
CC(C)=CCC/C(C)=C/C=N/O,Potency,[1],39.9 µM (active)
same,Potency,[2],inactive
same,Potency,[3],28.3 µM (active)
FC(F)(Cl)C(F)(Cl)Cl,Potency,[1],inactive
same,Potency,[2],inactive
same,Potency,[3],inactive
Cc1c(Cl)cccc1Nc1ccccc1C(=O)O,Potency,[1],17.4 µM (active)
same,Potency,[2],inactive
same,Potency,[3],inactive
CCCCCCCCC(=O)OCC(C)OC(=O)CCCCCCCC (stereo unspecified),Potency,[1],59.1 µM (active)
same,Potency,[2],inactive
CCC(C)C1N=C(C)C(C)S1 (stereo unspecified),Potency,[1],39.9 µM (active)
same,Potency,[2],inactive
same,Potency,[3],25.2 µM (active)
OCC(O)c1ccccc1 (stereo unspecified),Potency,[1],inactive
same,Potency,[2],inactive
same,Potency,[3],inactive
CCCCCC1CCC(=O)O1 (stereo unspecified),Potency,[1],89.4 µM (active)
same,Potency,[2],inactive
same,Potency,[3],inactive
Nc1ncnc2c1ncn2[C@@H]1O[C@H](CO)[C@@H](O)[C@H]1O,Potency,[2],inactive
CCn1nc(Cc2ccccc2)cc1C1CCN(C[C@H]2C[C@H](N(C)[C@@H](C(=O)O)C(C)C)C[C@@H]2c2cccc(F)c2)CC1,Potency,[2],13.8 µM (active)
CC1=CC(=C(c2ccc(N)cc2)c2ccc(N)cc2)C=CC1=N,"activity change, negative = inhibition",[2],-5.88% [at 6.97 µM]
same,Potency,[3],2.86 µM (active)
CCCCCCCCCCCCSC#N,Potency,[4],7.96 µM (active)
same,Potency,[2],inactive
same,Potency,[3],inactive
CC/C=C\CCO,Potency,[2],inactive
O=C(O)CNc1ccccc1,Potency,[2],inactive
same,Potency,[3],inactive
CC(=O)Nc1cccc(N)c1,Potency,[2],inactive
CC(=O)Nc1ccn(C2COC(COC(=O)c3ccccc3)O2)c(=O)n1 (stereo unspecified),Potency,[2],inactive
same,Potency,[3],inactive
CC(C)(Cc1c[nH]c2ccccc12)NCC(O)COc1ccccc1C#N (stereo unspecified),Potency,[2],8.49 µM (active)
same,Potency,[3],inactive
CC(CN=Cc1ccccc1O)N=Cc1ccccc1O (stereo unspecified),Potency,[2],inactive
same,Potency,[3],inactive
Cc1c(N=C=O)cccc1N=C=O,Potency,[2],inactive
Nc1nc(Cl)nc2c1ncn2[C@H]1C[C@H](O)[C@@H](CO)O1,Potency,[2],inactive
CCCCCCCCCCCC(=O)OCC,Potency,[2],inactive
same,Potency,[3],inactive
CCC(=O)O[C@]1(C(=O)COC)[C@@H](C)C[C@H]2[C@@H]3CCC4=CC(=O)C=C[C@]4(C)C3(F)[C@@H](O)C[C@@]21C (stereo partly specified),Potency,[2],inactive
O=C(O)c1ccncc1,Potency,[2],inactive
CC(=O)Nc1ccccc1O,Potency,[2],inactive
CC(O)C(C)O (stereo unspecified),Potency,[2],inactive
same,Potency,[3],inactive
CC(Cc1ccccc1)(NC(=O)CN)c1ccccc1 (stereo unspecified),Potency,[2],inactive
O=C1c2ccccc2C(=O)C1c1ccc2ccccc2n1,Potency,[2],inactive
